PubChem BioAssay AID1259251 (The Scripps Research Institute Molecular Screening Center, 2017)
The campaign covered roughly 30,000 compounds. About 580 (1.9%) were called active. The full list was thinned out, with actives kept by preference. Unmarked numbers belong to inactive results. No stated cut-off is given here; in the data, active means inhibition above about 43%; inactive means the rest.

Molecular target: Serine/threonine-protein kinase ULK1 (Homo sapiens) (UniProt O75385)
Test: ULK1 kinase inhibitors, primary screen, biochemical, AlphaScreen (AID 1259251);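 further: 0% = median of compound wells and 100% = no enzyme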
Conditions: AlphaScreen Atg13 phosphorylation by ULK1, luminescence; at 5.96 µM; hits give high values

Sequence of Serine/threonine-protein kinase ULK1 (Homo sapiens) (O75385 whole entry, looked up): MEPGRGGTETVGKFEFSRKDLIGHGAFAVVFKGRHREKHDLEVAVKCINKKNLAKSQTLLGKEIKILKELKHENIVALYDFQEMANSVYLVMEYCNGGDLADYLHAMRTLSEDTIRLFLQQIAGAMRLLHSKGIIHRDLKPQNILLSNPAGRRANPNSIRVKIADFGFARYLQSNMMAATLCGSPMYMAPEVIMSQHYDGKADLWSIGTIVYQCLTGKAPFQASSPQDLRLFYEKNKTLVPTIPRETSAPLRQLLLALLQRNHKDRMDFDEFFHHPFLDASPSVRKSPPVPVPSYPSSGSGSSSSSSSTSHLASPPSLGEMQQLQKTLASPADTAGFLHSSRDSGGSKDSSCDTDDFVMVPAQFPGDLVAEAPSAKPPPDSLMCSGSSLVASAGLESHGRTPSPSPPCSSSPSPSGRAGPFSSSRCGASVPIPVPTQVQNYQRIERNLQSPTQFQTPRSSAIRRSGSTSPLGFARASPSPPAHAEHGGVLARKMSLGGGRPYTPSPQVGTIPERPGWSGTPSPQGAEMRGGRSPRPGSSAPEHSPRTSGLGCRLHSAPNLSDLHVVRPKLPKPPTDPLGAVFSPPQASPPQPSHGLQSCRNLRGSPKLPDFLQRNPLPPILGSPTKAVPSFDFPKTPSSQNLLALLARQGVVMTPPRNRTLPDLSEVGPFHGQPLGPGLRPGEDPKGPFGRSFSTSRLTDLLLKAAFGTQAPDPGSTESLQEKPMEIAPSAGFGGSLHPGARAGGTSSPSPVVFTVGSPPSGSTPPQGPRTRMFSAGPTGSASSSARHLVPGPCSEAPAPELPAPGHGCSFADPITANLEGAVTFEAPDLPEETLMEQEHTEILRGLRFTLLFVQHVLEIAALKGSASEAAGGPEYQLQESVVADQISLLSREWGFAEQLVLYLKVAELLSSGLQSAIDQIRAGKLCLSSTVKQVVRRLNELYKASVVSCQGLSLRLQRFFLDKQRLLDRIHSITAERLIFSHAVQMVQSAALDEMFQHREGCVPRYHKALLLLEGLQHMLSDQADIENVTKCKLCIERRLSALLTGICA

SMILES	inhibition
O=C(NCc1cccnc1)c1cccc(Nc2ccc(N3CCOCC3)cc2)n1	5.75%
CNC(=O)c1ccccc1Nc1cc(NC(=O)Cc2ccc(F)c(F)c2)ncc1C(F)(F)F	32.8%
CNC(=O)c1ccccc1Nc1cc(NC(=O)C(F)(F)c2ccccc2)ncc1C(F)(F)F	61.2% (active)
CC(=O)Nc1ccc(NC(=O)c2ccc(-c3ccc(C(N)=O)cc3)s2)cc1	-5.71%
O=C(NC1CC1)c1ccc(-c2nccc(NCc3nc4ccccc4[nH]3)n2)cc1	-2.79%
Fc1cnc(Nc2ccc(N3CCNCC3)cc2)cc1-n1cnc(Nc2ccccc2)n1	90.4% (active)
COc1ccc(-n2cc(-c3ccccc3[N+](=O)[O-])cn2)cc1	-17.3%
c1cnc2ccc(Nc3nc4ncnc(NCc5nc6ccccc6[nH]5)c4[nH]3)cc2c1	15.5%
Cc1cc(NC2CC2)nc(N2CCCC2CO)n1 (stereo unspecified)	-3.85%
CC(C)N(CCNC(=O)c1ccnc(Nc2ccc(C(F)(F)F)cc2)c1)C(C)C	-25.3%
COc1cc(N2CCOCC2)ccc1Nc1cc(Nc2ccccc2C(N)=O)ccn1	7.87%
O=C(NCCCN1CCCC1=O)c1cnc(-c2ccccc2)s1	0.58%
O=C1CCCN1CCn1cnc2c(Nc3ccc(N4CCOCC4)cc3)nc(NCc3ccc4c(c3)OCO4)nc21	11.6%
CC(=O)Nc1ccc(Nc2cc(Nc3ccccn3)nc(N)n2)cc1	-21.9%
Cc1cnc(-c2ccc(N3CCOCC3)nc2)nc1NCCN1CCOCC1	2.67%
COc1ccc2c(c1)CC(C(=O)Nc1ccc(-c3cn[nH]c3)cc1OCCN(C)C)CO2 (stereo unspecified)	7.42%
O=C1CCCN1CCCNc1nc(Nc2cnccn2)nc2nc[nH]c12	-13.6%
O=C(Nc1ccc2[nH]ncc2c1)c1ccnc(OC2CCN(Cc3ccccc3)CC2)c1	-8.14%
c1ccc(Nc2nccc(Nc3ccc(N4CCOCC4)cc3)n2)cc1	4.53%
Cc1cc(NCc2cccc(C(F)(F)F)c2)nc(NC2CCC(O)CC2)n1 (stereo unspecified)	-8.27%
OCCNc1nc(Nc2ccccn2)nc2nc[nH]c12	8.19%

SMILES	inhibition
CCCNC(=O)Cc1cn(-c2ccc(Nc3ccc(-n4ccnc4)cc3)nn2)c2ccccc12	0.04%
c1ccc(CN2CCC(Nc3nc(Nc4ccc(N5CCOCC5)cc4)c4ncn(C5CCCCC5)c4n3)CC2)cc1	50.8% (active)
COc1cc2nc(-c3cccc(N)c3)nc(NCCN3CCOCC3)c2cc1OC	-4.6%
CNC(=O)c1ccccc1Nc1cc(NC(=O)Cc2ccc([N+](=O)[O-])cc2)ncc1C(F)(F)F	40.8%
Fc1cc(-c2nc(Nc3ccc(CN4CCOCC4)cc3)ncc2F)cc(N2CCOCC2)c1	13.5%
FC(F)(F)c1ccc(Cn2cnc3c(Nc4ccccc4)nc(N4CCN(c5ccccn5)CC4)nc32)cc1	-7.96%
CNC(=O)c1ccccc1Nc1cc(NC(=O)C2(c3ccccc3)CC2)ncc1C(F)(F)F	-23.5%
O=C(NCc1nc2ccccc2[nH]1)c1csc(Nc2cnccn2)n1	46.6% (active)
COc1cc(Nc2cc(-c3nocc3-c3cnn(C)c3)ccn2)ccc1N1CCOCC1	-3.85%
CCN(CC)CCNC(=O)c1ccc(Nc2cc(Nc3ccccc3C(=O)NC)c(C(F)(F)F)cn2)nc1	92.4% (active)
Cn1nccc1Nc1cc(Nc2ccc(N3CCOCC3)cc2)ncn1	17.2%
CC(C)c1nc2ccc(-c3ccnn3C)cc2c(=O)[nH]1	-1.76%
COc1cc(Nc2nc(NCc3cccc(C(F)(F)F)c3)c3[nH]cnc3n2)cc(OC)c1OC	47.7% (active)
CNC(=O)c1cc(F)ccc1Nc1cc(Nc2ccc3nc[nH]c3c2)ncc1C(F)(F)F	3.83%
COc1cccc(CN(CCN(C)C)C(=O)c2cn3cc(-c4ccnc(N)n4)ccc3n2)c1	0.96%
O=C(NCCCN1CCCC1=O)c1cccc(Cl)n1	10.3%
OCC1CCCN1c1nc(NC2CCN(Cc3ccccc3)CC2)c2ncn(Cc3ccc(C(F)(F)F)cc3)c2n1 (stereo unspecified)	-14.8%
CCN(CC)C(=O)C1CCCN(c2cccc(C(=O)NCc3nc4ccccc4[nH]3)c2)C1 (stereo unspecified)	7.49%
CC(C)n1c(N2CCOCC2)nc2c(NCc3ccccc3)ncnc21	-2.96%
CNC(=O)c1ccccc1Nc1nc(Nc2ccc(-n3cnc(-c4ccc(C)nc4)n3)cc2)ncc1Cl	8.9%
